Bioassay records: PubChem BioAssay, several laboratories
Sampled rows, rich in hits. Any-hit rate of the full collection: about 4.8%.
STAT1 act – STAT1 signaling activators, primary screen, cell-based, HTS, luciferase reporter; activation (% of control), % at 5.5 µM; NIH 3T3 STAT1-luciferase reporter, IFN-gamma, luminescence; 100% = IFN-gamma alone, no compound; AID 932, 2007; hit rate 2.6% among 200,000;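 active = activation above the screen-wide mean activation plus 3 SD, cut at about 130% in these data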
APP 5'UTR act – activators of APP 5'UTR luciferase reporter, primary screen, SH-SY5Y cells | SH-SY5Y APP 5'UTR luciferase reporter, luminescence; zero percent = DMSO vehicle wells | activation, % at 2 µM | hit rate 1% among 190,000;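 active = activation above a set limit, based on mean plus 3 SD of controls, cut at about 140% in these data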
Hsp70 act – Hsp70 transcriptional activators, primary screen, cell-based, HeLa, Hsp70 promoter luciferase, luminescence, 10 µM; HeLa Hsp70 promoter luciferase reporter; scaled: vehicle 0, proteasome-inhibitor control 100%; activation, % at 10 µM; hit rate 0.04% among 200,000; AID 1203, 2008;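 active = activation above the mean across all tested compounds plus 3 SD, cutoff set per campaign, cut at about 5.5% in these data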
Wee1 degr inh – Wee1 degradation inhibitors, primary screen, cell-based, HeLa, Wee1K328M-luciferase, luminescence; hit rate 1.2% among 220,000; reporter increase, % at 5 µM; HeLa Luc-Wee1K328M stability; 100% = proteasome inhibitor MG132 effect;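 active = activation above the mean of all tested compounds plus 3 SD, set per screening run, cut at about 8.8% in these data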;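 also: cells exposed to compound for 20 h before luminescence read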
Target sequence (P30291 whole entry K328M): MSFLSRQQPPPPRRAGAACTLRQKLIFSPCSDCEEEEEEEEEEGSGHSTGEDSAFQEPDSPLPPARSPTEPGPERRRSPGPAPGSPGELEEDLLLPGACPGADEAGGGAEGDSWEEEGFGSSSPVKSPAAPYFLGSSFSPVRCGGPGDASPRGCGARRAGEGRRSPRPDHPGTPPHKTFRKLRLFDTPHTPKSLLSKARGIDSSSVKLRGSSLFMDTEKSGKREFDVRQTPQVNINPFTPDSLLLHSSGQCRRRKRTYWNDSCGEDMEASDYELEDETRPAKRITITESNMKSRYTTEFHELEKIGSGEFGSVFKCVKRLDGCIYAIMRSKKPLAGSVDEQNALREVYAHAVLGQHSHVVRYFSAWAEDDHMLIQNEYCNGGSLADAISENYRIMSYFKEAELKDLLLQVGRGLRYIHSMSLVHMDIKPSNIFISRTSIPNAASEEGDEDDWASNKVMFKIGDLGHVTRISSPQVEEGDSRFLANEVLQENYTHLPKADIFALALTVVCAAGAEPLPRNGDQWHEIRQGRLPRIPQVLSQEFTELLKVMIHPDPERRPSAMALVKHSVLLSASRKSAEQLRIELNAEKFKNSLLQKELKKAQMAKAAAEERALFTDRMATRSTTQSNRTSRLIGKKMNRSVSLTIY
NF-kB expr up – activators of NF-kB expression in neurons, primary screen, cell-based, HTS; human neuronal cells, NF-kB reporter expression; stronger effect = higher value; hit rate 1.6% among 190,000; fold change at 12.5 µM; AID 1239, 2008; in the data active = fold change above about 3.3
APP 5UTR inh – inhibitors of APP translation via 5'UTR reporter, primary screen, APP 5'UTR luciferase, SH-SY5Y cells; SH-SY5Y APP 5'UTR-luciferase reporter, luminescence; inhibition, % at 2 µM; hit rate 0.82% among 190,000;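 active = inhibition above a set limit, derived from the sample mean plus 3 SD, cut at about 45% in these data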
STAT1 act conf – STAT1 signaling activators, confirmation, cell-based, HTS, luciferase reporter; shares compounds with STAT1 act; NIH 3T3 STAT1-luciferase reporter, IFN-gamma potentiation, luminescence; 100% = IFN-gamma EC80 alone, no compound; activation (% of control), % at 5.7 µM; hit rate 97% among 1,200;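 active = activation above a set limit carried over from the earlier primary STAT1 screen, cut at about 140% in these data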
NFkB act – NF-kB reporter activators, TNF-alpha stimulated, counter-screen for STAT1 activator project, cell-based, HEK293T, luciferase luminescence. 100% = TNF-alpha with vehicle only. AID 1306, 2008. activation (% of control), % at 5.7 µM. shares compounds with STAT1 act. hit rate 43% among 1,200;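 active = activation above the mean of solvent-only control wells plus 3 SD, set per campaign, cut at about 130% in these data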;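 also: TNF-alpha given at a submaximal dose yielding about 80% of full reporter signal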
STAT3 act STAT1c – STAT3 reporter activation by STAT1 hits, confirmation, counter-screen for STAT1 activator project, U3A cells, luciferase, luminescence. AID 1316, 2008. shares compounds with STAT1 act. IL-6; cells lack STAT1; 100 = IL-6 alone, no compound effect. hit rate 46% among 1,200. activation (% of control), % at 5.7 µM;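 active = activation above the solvent-only control well mean plus 3 SD, set per plate batch, cut at about 110% in these data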;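 also: higher means more STAT3 reporter activation so hits are non-selective activators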
Large screens that a line does not name were inactive (follow-up assays come after a bar, where shown).

COc1ccc(/C=C\c2onc(C)c2S(=O)(=O)N2CCC(C(=O)NCCC(C)C)CC2)cc1	none
c1ccc(CSc2nnc(-c3cccs3)o2)cc1	STAT1 act 158.5, NF-kB expr up 4.63 | STAT1 act conf 178.8 | NFkB act inactive | STAT3 act STAT1c 115.6
Cn1c(SCc2ccccc2)nnc1-c1cccs1	none
O=C(Nc1nc2ccccc2s1)C1CCCO1 (centres undefined)	STAT1 act 151 | STAT1 act conf 166 | NFkB act inactive | STAT3 act STAT1c inactive
COc1ccc(C(=O)Nc2ccc3cn[nH]c3c2)c(OC)c1	STAT1 act 164.0 | STAT1 act conf 185.2 | NFkB act 133.6 | STAT3 act STAT1c 116.0
CCOC(=O)C(=O)/C(=C\N(C)C)c1onc(-c2c(F)cccc2Cl)c1C(=O)OC	none
O=C(c1cc(N2C(=O)C3C4CCC(C4)C3C2=O)ccc1Cl)N1CCN(c2ccccc2F)CC1 (centres undefined)	none
O=C(Nc1sc2c(c1C(=O)c1ccc(Cl)cc1)CCCC2)c1cccnc1	none
CCCc1[nH]nc2c1C(c1cccc(OC(=O)c3ccco3)c1)C(C#N)=C(N)O2 (centres undefined)	none
O=C(NCc1nc(-c2ccccc2)no1)c1cccs1	none
O=C(NCCc1cccs1)c1ccc(Cl)c(Cl)c1	STAT1 act 159.4, NF-kB expr up 3.77 | STAT1 act conf 163.7 | NFkB act inactive | STAT3 act STAT1c inactive
COc1ccc2nc(SCC(C)=O)c(C#N)cc2c1	STAT1 act 190, APP 5'UTR act 138, NF-kB expr up 5.8 | STAT1 act conf 312 | NFkB act 139 | STAT3 act STAT1c inactive
Cc1cc(C(=O)COC(=O)c2ccc(Br)o2)c(C)n1Cc1ccco1	none
Fc1ccccc1N1CCN(c2cnc3ccccc3n2)CC1	STAT1 act 168, NF-kB expr up 6.3 (no result: APP 5'UTR act, APP 5UTR inh) | STAT1 act conf 245 | NFkB act inactive | STAT3 act STAT1c inactive
Clc1ccc(-n2ncc3c(N4CCCC4)ncnc32)cc1	STAT1 act 184.4, APP 5'UTR act 160.8 | STAT1 act conf 207.1 | NFkB act inactive | STAT3 act STAT1c inactive
Cc1cc(C(=O)OCC(N)=O)c(C)n1-c1ccccc1	none
CC1CCN(c2ncnc3c2cnn3-c2ccccc2)CC1	STAT1 act 154.5, Wee1 degr inh 10.6, NF-kB expr up 4.49 (no result: APP 5'UTR act, APP 5UTR inh) | STAT1 act conf 245.8 | NFkB act 136.0 | STAT3 act STAT1c inactive
COc1ccc(NC(=O)CSc2nc3c(c(=O)n2-c2ccc(F)cc2)SCC3)cc1	none
CCOC(=O)C(C)Oc1ccccc1C1NC(=O)NC(C)=C1C(=O)Nc1ccc(C)c(C)c1 (centres undefined)	none
CN(c1ccc(C(=O)NCCSC(C)(C)C)cc1)S(=O)(=O)c1ccccc1	none
CCOC(=O)C1CCCN(C(=S)Nc2ccc(F)cc2)C1 (centres undefined)	none
COc1cc(CNn2nnnc2N)cc(Br)c1OCc1c(Cl)cccc1Cl	none
Cc1ccc(N=Cc2sc(O)c3ccccc23)cc1	STAT1 act 202.3, APP 5'UTR act 192.8, NF-kB expr up 13.1 | STAT1 act conf 322.8 | NFkB act 153.2 | STAT3 act STAT1c 121.3
CCc1ccc(Nc2ncc3c(n2)CC(C)CC3=O)cc1 (centres undefined)	STAT1 act 151.3, APP 5'UTR act 173.1, NF-kB expr up 3.53 | STAT1 act conf 198.2 | NFkB act inactive | STAT3 act STAT1c inactive
